The full list was thinned out, with hits kept by preference.
L3MBTL1 block = inhibitors of human L3MBTL1 | Q9Y468 | AlphaScreen L3MBTL1–H3K9me1 peptide binding | Potency, µM (doses to about 57.1 µM), inactives show top-dose activity, negative = inhibition, usual class: inhibitors | 230,000 compounds, 0.66% hits; note: nearly all actives have a fitted effect of over 60% in size
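L3MBTL1 50 nM + b-AHA-H3(1-15)K9me1 75 nM, 30 min RT; compound added, 30 min RT; streptavidin donor/Ni-chelate acceptor beads 10 ug/mL each final, 30 min RT dark; AlphaScreen read.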
BLM helicase inh = inhibitors of human Bloom syndrome helicase BLM | P54132 | recombinant BLM DNA unwinding, fluorescence dequenching | Potency, µM (highest dose often 56.1 µM), without a hit: at the top dose activity change, negative = inhibition, hits mostly inhibitors | 350,000 compounds, 0.2% hits | AID 2528;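 note: plate controls were vehicle for no effect and no enzyme for full effect; nearly all actives have a fitted effect of over 35% in size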
Target sequence (P54132 whole entry, looked up): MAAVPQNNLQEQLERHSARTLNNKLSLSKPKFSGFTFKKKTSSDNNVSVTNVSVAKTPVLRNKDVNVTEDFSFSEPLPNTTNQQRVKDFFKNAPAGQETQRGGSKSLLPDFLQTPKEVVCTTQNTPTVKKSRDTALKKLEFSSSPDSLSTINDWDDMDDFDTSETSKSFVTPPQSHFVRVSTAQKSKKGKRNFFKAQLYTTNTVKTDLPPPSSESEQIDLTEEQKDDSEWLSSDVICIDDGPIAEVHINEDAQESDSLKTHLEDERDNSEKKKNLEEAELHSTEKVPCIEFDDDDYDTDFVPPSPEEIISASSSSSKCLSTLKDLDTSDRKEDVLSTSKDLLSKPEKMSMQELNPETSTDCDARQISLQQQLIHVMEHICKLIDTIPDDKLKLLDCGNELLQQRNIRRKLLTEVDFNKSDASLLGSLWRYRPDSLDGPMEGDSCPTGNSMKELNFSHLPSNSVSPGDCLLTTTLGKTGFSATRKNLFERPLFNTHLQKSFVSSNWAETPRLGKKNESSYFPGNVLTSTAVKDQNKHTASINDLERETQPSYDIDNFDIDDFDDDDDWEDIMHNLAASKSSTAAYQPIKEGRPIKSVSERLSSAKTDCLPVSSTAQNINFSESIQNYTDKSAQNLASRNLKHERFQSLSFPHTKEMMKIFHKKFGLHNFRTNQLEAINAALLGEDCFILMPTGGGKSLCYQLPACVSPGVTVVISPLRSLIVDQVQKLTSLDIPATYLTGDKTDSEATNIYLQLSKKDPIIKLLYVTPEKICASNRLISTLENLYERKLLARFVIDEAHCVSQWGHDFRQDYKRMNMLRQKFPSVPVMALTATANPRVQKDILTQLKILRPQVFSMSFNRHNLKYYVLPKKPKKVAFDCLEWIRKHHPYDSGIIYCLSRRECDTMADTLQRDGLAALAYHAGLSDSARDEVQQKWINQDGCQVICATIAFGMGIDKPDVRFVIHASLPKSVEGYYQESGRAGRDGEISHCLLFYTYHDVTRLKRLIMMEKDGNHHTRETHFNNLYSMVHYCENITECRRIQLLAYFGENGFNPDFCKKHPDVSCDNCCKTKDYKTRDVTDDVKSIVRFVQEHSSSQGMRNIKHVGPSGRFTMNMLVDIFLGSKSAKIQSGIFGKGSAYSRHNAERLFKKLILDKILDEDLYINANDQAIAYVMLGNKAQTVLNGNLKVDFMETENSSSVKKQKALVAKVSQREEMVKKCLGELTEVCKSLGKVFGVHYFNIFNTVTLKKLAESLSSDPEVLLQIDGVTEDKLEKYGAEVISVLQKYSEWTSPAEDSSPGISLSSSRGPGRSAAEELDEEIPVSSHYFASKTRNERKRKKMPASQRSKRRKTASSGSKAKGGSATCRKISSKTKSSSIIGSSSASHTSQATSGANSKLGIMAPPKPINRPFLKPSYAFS
GCN5L2 inh = blocks human GCN5L2 histone acetyltransferase; AID 504327; Q92830; Potency, µM (doses to about 58.9 µM), for inactives: at the highest dose activity change, negative = inhibition, hits mostly inhibitors; GCN5L2 HAT assay, ThioGlo1 CoA-SH fluorescence; 390,000 compounds, 0.21% hits
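Titration-based screen in which CoA formation is detected via maleimide probe ThioGlo1 (50uM) turning fluorescent on thiol reaction; substrates H3(1-25) 75uM and acetyl-CoA 70uM, GCN5L2 20nM, 20 min incubation at room temperature.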
JMJD2E inh = blocks human JMJD2E demethylase activity | JMJD2E catalytic domain, FDH-coupled NADH fluorescence (FDH is formaldehyde dehydrogenase) | 230,000 compounds, 1.6% hits | Potency, µM (series often up to 57.1 µM), inactives show at the highest dose activity change, negative = inhibition, most hits filed as inhibitors | AID 2147; active = well fitted inhibition curve with a large enough effect, not every such curve was filed as active; inconclusive = small, poorly fitted or top-dose-only effect, or another doubt; inactive = no such curve, though single readings can be large or run the other way;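 note: 0% = wells with enzyme and -100% = buffer wells without enzyme; nearly all actives have a fitted effect of over 50% in size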
APEX1 inh = blocks human APE1 abasic DNA cleavage; recombinant APE1, TAMRA/BHQ-2 abasic DNA cleavage fluorescence; 350,000 compounds, 0.35% hits; AID 2517; P27695; Potency, µM (titrated, usually from 65.8 µM), without a hit: at the highest dose activity change, negative = inhibition, hits mostly inhibitors;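 note: plate controls were vehicle for no effect and reference inhibitor for full effect; nearly all actives have a fitted effect of over 55% in size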
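Measures dequenching upon AP-site incision of a 5'-TAMRA/3'-BHQ-2 THF-containing duplex, 50 nM; human APE1 0.75 nM after 15 min room-temperature exposure to compound; kinetic three-point read at one-minute spacing.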
RECQ1 helicase = RECQ1 (human) helicase inhibition | Potency, µM (top dose mostly 57.3 µM), inactives show top-dose activity, negative = inhibition, usual class: inhibitors | AID 2549 | 240,000 compounds, 0.54% hits | P46063 | RECQ1 DNA unwinding, red fluorescence kinetic read;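 note: plate controls were vehicle for no effect and no enzyme for full effect; nearly all actives have a fitted effect of over 30% in size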
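50 nM RECQ1T1 preincubated 15 min with compound in Tris pH 8.0 buffer with MgCl2, DTT, Tween-20 and 2.5 ug/ml poly(dI-dC); started with 200 nM TAMRA/BHQ-2 forked duplex and 2 mM ATP. Unwinding read as fluorescence (525/598 nm), two reads 2 h apart.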
* hit, by the source's call; i = inactive; u = inconclusive; x = not tested or not shown; ! = repeats disagree; [ ] = another dose, or the depositor's remark. Unless noted, calls come from the whole dose curve; as a rule, active = well fitted curve in the direction sought with a large enough effect; inconclusive = small, poorly fitted or top-dose-only effect, or another doubt; inactive = no such curve, though single readings can be large; an effect the other way counts as inactive or inconclusive. Unless noted, % is set by controls: 0 for no effect and ±100 for the full control effect; potency is the fitted concentration of half-maximal effect.

SMILES | L3MBTL1 block | BLM helicase inh | GCN5L2 inh | JMJD2E inh | APEX1 inh | RECQ1 helicase
Cc1ccc(N2C(=O)/C(=C/c3ccc(CN(CCC#N)S(C)(=O)=O)o3)C(=O)NC2=S)cc1 | 32µM* | -6% | -29% | u | u | u
CC(=O)C1=C(O)C2C3c4c[nH]c5cccc(c45)CC3C(C)(C)N2C1=O (centres undefined) | x | 0% | -2% | u | 0% | -4%
OC[C@@H](O)[C@H]1O[C@@H]2OC(C(Cl)(Cl)Cl)O[C@H]2[C@H]1O (some centres undefined) | x | 1% | 2% | x | x | x
Cc1cc(=O)oc2cc3c(cc12)CCCN3 | x | 1% | 22µM* | x | -9% | x
COc1cccc(N2C(=O)NC(=O)/C(=C/c3ccc([N+](=O)[O-])s3)C2=O)c1 | x | -1% | -5% | 25µM* | u | u
CN1CCc2cc3c(cc2[C@@H]1[C@@H]1OC(=O)c2c1ccc1c2OCO1)OCO3 | x | 7%[21.4 µM] | 9%[21.4 µM] | -13%[25.5 µM] | 0%[21 µM] | -5%[25.9 µM]
COC(=O)C1=Nc2ccccc2/C1=C\c1c(O)n(-c2ccc(Br)cc2)c(=O)[nH]c1=O | -14% | -5% | -23% | 4% | 34% | 5%
C=CCN1C(=O)/C(=C/c2cccs2)C(=O)NC1=S | u | 0% | 29% | -4% | 3% | -15%
Cc1cc(C)cc(-n2c(C)cc(/C=C3\C(=O)NC(=O)N(C)C3=O)c2C)c1 | -6% | -10% | -3% | 1% | 4% | -8%
NC(Cc1ccc(Oc2cc(I)c(O)c(I)c2)c(I)c1)C(=O)O (centres undefined) | x | u | 14µM* | x | x | x
C[Se]C[C@@H](N)C(=O)O | 0% | x | -10% | x | 22% | x
C[C@H]1OC[C@@H](C[N+](C)(C)C)O1 | 8% | -1% | u | 25µM*! | -3% | -2%
O=C(/C=C/c1ccc(Cl)cc1)N[C@@]12CCC(=O)[C@@H]3Oc4c(O)ccc5c4[C@@]31CCN(CC1CC1)C2C5 | x | x | 1% | x | 19% | 5%
C/C(=C/CCC(C)[C@H]1CC[C@@]2(C)C3=C(CC[C@]12C)[C@@]1(C)CCC(=O)C(C)(C)[C@@H]1CC3)C(=O)O (some centres undefined) | 2% | 25µM* | u | 8% | 4% | -4%
Oc1ccc(/C=N/NP(=S)(c2ccccc2)c2ccccc2)c(O)c1O | x | -23% | -9% | 14µM* | u | -13%
CN1CC[C@@]2(C)c3cc(O)ccc3N(C)C12 (some centres undefined) | x | x | -5% | 5µM* | u | -2%
C[N+]1([O-])[C@@H]2CC(OC(=O)[C@@H](CO)c3ccccc3)C[C@@H]1[C@H]1O[C@H]12 (some centres undefined) | x | -11% | 10µM*! | 0%[25.5 µM] | x | -7%[25.9 µM]
CCCCC/C=C\C/C=C\C/C=C\C/C=C\CCCC(=O)O | u | u | 22µM*! | 28µM*! | u | 2.2µM*!
NC(N)=Nc1ccc2[nH]c3c(c2c1)C[C@@]1(O)[C@H]2Cc4ccc(O)c5c4[C@@]1(CCN2CC1CC1)[C@H]3O5 | -9% | x | 3.5µM* | 10µM* | 20% | -3%
O=c1[nH]c(=O)n(Cl)c(=O)n1Cl | x | -11% | 1% | x | x | x
CCn1cc(C(=O)O)c(=O)c2cc(F)c(N3CCNCC3)cc21 | -4% | -4% | u | 16µM* | 10% | 3%
COc1ccc(N2C(=O)/C(=C/c3cccs3)C(=O)NC2=S)cc1 | x | 0% | -11% | u | -4% | 14%
CCCCCC(O)C1C(=O)OC(C)C(O)\C=C/C=C\C=C/C=C\C=C(\C)C(O)C(O)C(O)CC(O)CC(O)CC(O)CC(O)CC1O (centres undefined) | x | 6% | -1% | x | x | x
O=C(O)c1cc(O)c(O)c(O)c1 | x | -7% | u | 0.35µM* | u | -2%
c1ccc(N=NNc2ccccc2)cc1 | x | x | x | x | 4% | -9%
O=c1[nH]c(=S)n(-c2ccccc2)c(O)c1/C=N/N1CCCCC1c1cccnc1 (centres undefined) | x | -5% | -18% | -7% | u | 25µM*
